Potency data for 13 molecules are collected here from PubChem BioAssay (NCATS).

Results filed as inconclusive are left out. Active and inactive are the calls of the source. Calls come from the whole dose curve; as a rule, active = well fitted inhibition curve with a large enough effect; inconclusive = small, poorly fitted or top-dose-only effect; inactive = flat fitted curve, though single readings scatter.

What all share (test): qHTS profiling for inhibitors of Plasmodium falciparum proliferation (AID 504749); note: nearly all actives have a fitted effect of over 60% in size
Holding throughout (conditions): P. falciparum in erythrocytes, SYBR Green DNA, 72 h; series mostly up to 28.7 µM

For test [1], the system named is CP238. In outline: (§1)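 In a 72 h erythrocytic culture (37 C, humidified, 5% CO2) at 2.5% hematocrit and 0.3% starting parasitemia, compounds were tested; SYBR Green I in detergent lysis buffer stained parasite DNA overnight.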
The subject of test [2] is CP247. In outline:
as §1

Test [3] concerns CP250. In outline:
as §1

The test system of test [4] is CP252. In outline:
as §1

The test system of test [5] is CP256. In a few lines:
as §1

Test [6] has as its system CP260. In a few lines:
as §1

Test [7] concerns CP265. In a few lines: as §1
Test [8] concerns CP266. In outline:
as §1

Test [9] deals with CP268. In outline:
as §1

The subject of test [10] is CP269. In outline:
as §1

Test [11] deals with CP286. In outline: as §1
Test [12] deals with CP291. In outline:
as §1

For test [13], the system named is CP297. In outline:
as §1

The subject of test [14] is CP305. In outline:
as §1

For test [15], the system named is CP315. In outline: as §1
In test [16] the test system is CP325. In a few lines: as §1
Test [17] has as its system CP329. In outline: as §1
Test [18] deals with CP335. In a few lines: as §1
Test [19] deals with DFO2036. In outline: as §1
The test system of test [20] is CP262. In outline:
as §1
Potency is the fitted concentration of half-maximal effect.

In the case of `CC(C)(C)CC(C)(C)c1ccc(OCCOCC[N+](C)(C)Cc2ccccc2)cc1`, the Potency in test [1] was 4.47 µM (active); in [2] it was 3.98 µM (active); in test [3], 4.47 µM (active); in test [4] it was 5.01 µM (active); in test [5] it was 4.47 µM (active); in test [6] it was 1.41 µM (active). Further, the Potency in test [7] was 4.47 µM (active); in test [8] it was 4.26 µM (active); in test [9], 4.26 µM (active); in test [10], 3.79 µM (active); in test [11], 2.24 µM (active); in [12], 4.78 µM (active). Further, the Potency in test [13] was 4.26 µM (active); in test [14], 4.78 µM (active); in test [15], 4.78 µM (active); in test [16] it was 4.78 µM (active); in test [17], 4.78 µM (active); in test [18] it was 1.51 µM (active). Further, the Potency in [19] is 3.98 µM (active).

Regarding `O=C(N/N=C/c1ccccc1O)c1ccncc1`, the Potency in [1] was 8.91 µM (active); in [2] it was 8.91 µM (active); in test [3], 10 µM (active); in test [4], 8.91 µM (active); in test [5] it was 11.2 µM (active); in [6] it was 5.01 µM (active). For the same molecule, the Potency is 5.01 µM (active) in [11], 6.01 µM (active) in test [18] and 7.94 µM (active) in test [19]. Further, the Potency entry in test [13] was “inactive”.

Take `C#C[C@]1(O)CC[C@H]2[C@@H]3CCc4cc(OC5CCCC5)ccc4[C@H]3CC[C@@]21C`: the Potency result in [1], in [2], in [3], in [4], in test [6] and in test [9] was “inactive” throughout. The Potency entry in test [10], in test [11], in [12], in test [13], in [14] and in test [15] was “inactive” throughout. For the same molecule, the Potency entry in [16], in test [17] and in test [19] was “inactive” throughout.

Take `CN1CCC(=C2c3ccccc3Sc3ccccc32)CC1`: the Potency in [1] was 11.2 µM (active); in test [2], 7.94 µM (active); in test [3] it was 11.2 µM (active); in [4], 7.08 µM (active); in [5] it was 11.2 µM (active); in [6], 8.91 µM (active). Further, the Potency is 7.08 µM (active) in test [7]; 13.5 µM (active) in [10]; 11.2 µM (active) in test [11]; 9.53 µM (active) in [12]; 8.49 µM (active) in [13]; 12 µM (active) in test [18]. In test [19], the Potency is 10 µM (active).

In the case of `CCN(CC)CCOC(=O)C(c1ccccc1)C1CCCCC1` (stereo not drawn), the Potency entry in test [1], in test [2], in [3], in test [4], in test [5] and in [20] was “inactive” in each case. Besides, the Potency entry in [7], in [8], in test [10], in [11], in [13] and in test [14] was “inactive” throughout. Moreover, the Potency entry in [15], in [16], in [18] and in [19] was “inactive” each time.

Turning to `CCCCCCCCCCOCC(O)CN` (stereo not drawn), the Potency result in [1], in test [2], in [3], in test [6], in test [20] and in [8] was “inactive” throughout. Further, the Potency entry in test [10], in test [15], in test [17] and in test [19] was “inactive” each time.

As for `CCOc1ccc2nc3cc(N)ccc3c(N)c2c1`, the Potency is 5.01 µM (active) in test [1]; 10 µM (active) in [2]; 8.91 µM (active) in [3]; 7.08 µM (active) in test [4]; 4.47 µM (active) in test [5]; 3.98 µM (active) in test [6]. For the same molecule, the Potency is 11.2 µM (active) in test [7]; 15.1 µM (active) in [9]; 9.53 µM (active) in test [10]; 1.41 µM (active) in test [11]; 12 µM (active) in test [12]; 15.1 µM (active) in test [13]. Also, the Potency was 9.53 µM (active) in test [14]; 4.26 µM (active) in test [15]; 15.1 µM (active) in test [17]; 6.01 µM (active) in test [18]; 5.62 µM (active) in [19].

In the case of `Cc1cccc(C)c1NC(=O)CN1CCN(CCCC(c2ccc(F)cc2)c2ccc(F)cc2)CC1`, the Potency entry in test [1], in [2], in test [3], in test [4], in [5] and in test [6] was “inactive” in each case. For the same molecule, the Potency result in test [7], in [8], in test [9], in test [11], in test [12] and in [14] was “inactive” each time. In addition, the Potency entry in [15], in test [16], in test [17] and in test [19] was “inactive” in each case.

As for `CC/C(=C(/CC)c1ccc(O)cc1)c1ccc(O)cc1`, the Potency entry in [1], in test [2], in [3], in [4], in test [7] and in [8] was “inactive” in each case. In addition, the Potency result in test [9], in test [10], in test [11], in test [12], in [13] and in test [14] was “inactive” each time. The Potency entry in [15], in test [16], in [17] and in test [19] was “inactive” each time.

On to `CCN(CC)C(=O)/C(C#N)=C/c1cc(O)c(O)c([N+](=O)[O-])c1`, for which the Potency entry in test [1], in test [3], in test [4], in test [5], in test [6] and in test [20] was “inactive” throughout. Further, the Potency result in [7], in test [8], in test [9], in test [10], in [12] and in test [13] was “inactive” throughout. Also, the Potency result in test [14], in test [15], in [16], in test [17], in test [18] and in test [19] was “inactive” each time.

With `CCCCCCC[N+](CC)(CC)CCCCc1ccc(Cl)cc1`, the Potency in test [1] is 2.51 µM (active); in test [2], 2.51 µM (active); in test [3], 3.16 µM (active); in test [4], 2.51 µM (active); in test [5] it was 2.24 µM (active); in test [6], 2.24 µM (active). For the same molecule, the Potency in test [7] is 2.82 µM (active); in [8], 2.56 µM (active); in test [9] it was 2.56 µM (active); in test [10], 1.61 µM (active); in [11], 1.12 µM (active); in test [12], 1.81 µM (active). Further, the Potency was 2.03 µM (active) in test [13]; 0.572 µM (active) in test [14]; 2.28 µM (active) in [15]; 2.28 µM (active) in test [16]; 1.81 µM (active) in [17]; 1.81 µM (active) in [18]. Further, the Potency in [19] is 1.78 µM (active).

In the case of `Cc1c(C)n(CCN(C)C)c2ccc(C(=O)OCCN(C)C)cc12`, the Potency result in test [1], in [2], in test [3], in test [4], in test [5] and in test [20] was “inactive” each time. The Potency entry in [7], in [8], in test [9], in test [10], in [11] and in test [12] was “inactive” each time. Also, the Potency entry in test [13], in test [14], in [15], in [16], in test [17] and in [18] was “inactive” throughout. Moreover, the Potency result in [19] was “inactive”.

As for `CN(C)CCCOc1nn(Cc2ccccc2)c2ccccc12`, the Potency entry in [1], in [3], in [4], in [5], in test [6] and in test [20] was “inactive” each time. For the same molecule, the Potency entry in test [8], in test [10], in test [11], in [13], in test [14] and in test [15] was “inactive” in each case. For the same molecule, the Potency result in test [16], in test [17] and in [19] was “inactive” in each case.
